Counter-ions that a name gives are not always drawn.
Experiments:
Assay in all cases: Euclidean distance of Cell Painting phenotypic profile (signed KS, 77 features) to DMSO centroid (dimensionless distance); 5 or 10 uM (library dependent); higher = stronger phenotypic change vs DMSO (phenoactivity)
Conditions in all cases: 48 h
786-O = test system: 786-O
Procedure, shortened: (§1)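 Library compounds were applied at 10 or 5 uM, depending on the library, with 0.1% DMSO final, for 48 h to five cancer lines and a healthy fibroblast line. After staining, cells were imaged confocally at 20X across 9 fields per well, and Harmony extracted 77 features, each scored as a signed Kolmogorov-Smirnov statistic against vehicle wells on the same plate. Phenoactivity is the Euclidean distance between each profile and the median vehicle profile, with profiles first plate-position corrected, correlation-weighted and averaged over replicates at the top dose.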

A549 = test system: A549
Procedure, shortened: as §1

DU145 = test system: DU145
Procedure, shortened: as §1

FB = test system: FB
Procedure, shortened: as §1

HEPG2 = test system: HEPG2
Procedure, shortened: as §1

OVCAR4 = test system: OVCAR4
Procedure, shortened: as §1

Compound	Euclidean distance (786-O)	Euclidean distance (A549)	Euclidean distance (DU145)	Euclidean distance (FB)	Euclidean distance (HEPG2)	Euclidean distance (OVCAR4)
O=C1c2cccc(O)c2C(=O)c2c(O)cc(CO)cc21 [Aloe-emodin]	1.1	1.14	1.2	1.05	1.08	1.41
O=C(O)CCCCCCCC(=O)O [Azelaic acid]	0.8	1.26	0.798	0.728	0.834	0.801
CCc1cnn2c(NCc3ccc[n+]([O-])c3)cc(N3CCCC[C@H]3CCO)nc12	3.35	2.78	3.2	3.11	2.64	3.58
C[C@H](NC(=O)CCc1nc2ccccc2c(=O)[nH]1)c1ccccc1	1.42	1.74	1.13	1.04	1.15	1.27
COC[C@H](NC(=O)c1cnc(C)s1)C(=O)N[C@@H](COC)C(=O)N[C@@H](Cc1ccccc1)C(=O)[C@@]1(C)CO1 [Oprozomib (ONX 0912)]	5.53	4.48	5.47	4.12	4.53	4.85
CCN(CC)CCNC(=O)c1cc(S(C)(=O)=O)ccc1OC [Tiapride Hydrochloride]	0.725	0.496	0.652	0.955	0.542	0.874
CN(C)C1CCN(C(=O)c2ccc(NC(=O)Nc3ccc(-c4nc(N5CCOCC5)nc(N5CCOCC5)n4)cc3)cc2)CC1	3.29	3.49	1.98	4.95	2.04	3.62
CN(C)C/C=C/C(=O)Nc1cc2c(Nc3ccc(F)c(Cl)c3)ncnc2cc1O[C@H]1CCOC1 [Afatinib (BIBW2992) Dimaleate]	4.65	3.63	5.93	5.45	4.62	4.49
Cc1cccc(-c2[nH]c(C(C)(C)C)nc2-c2ccc3c(c2)OCO3)n1	1.83	1.76	0.978	2.17	1.99	1.62
CCOC(=O)C(C)(C)Oc1ccc(Cl)cc1 [Clofibrate]	0.866	0.429	1.7	1.41	0.393	0.939
CC(COc1ccccc1Cc1ccccc1)N1CCCCC1 (centres undefined) [Benproperine phosphate]	1.67	1.63	1.72	1.18	1.58	1.42
CC(C)Cn1cnc2c(N)nc3ccccc3c21 [Imiquimod]	0.967	1.15	0.652	0.784	0.448	0.537
COc1ccnc(C[S+]([O-])c2nc3cc(-n4cccc4)ccc3[nH]2)c1C (centres undefined) [Ilaprazole sodium]	1.23	0.928	0.81	0.764	0.518	1.26
CCN1CCN(c2cc3c(cc2F)c(=O)c(C(=O)O)cn3C2CC2)CC1 [Enrofloxacin]	0.875	1.1	0.711	0.933	0.992	1.67
COc1ccc(-c2cc(=O)c3c(O)c(OC)c(O)cc3o2)cc1OC [Eupatilin]	1.61	1.04	1.76	1.51	1.35	0.872
CC(C)(C)[N+]([O-])=Cc1ccc(S(=O)(=O)O)cc1S(=O)(=O)O	1.04	1.8	0.995	1.52	1.43	1.57
CC(Cc1ccc(O)c(O)c1)C(C)Cc1ccc(O)c(O)c1 (centres undefined) [Nordihydroguaiaretic acid (NDGA)]	1.19	0.902	1.27	1.54	1.06	0.861
CC1=C(C(=O)OC(C)C)C(c2cccc([N+](=O)[O-])c2)C(C(=O)OC2CN(C(c3ccccc3)c3ccccc3)C2)=C(N)N1 (centres undefined) [Azelnidipine]	1.85	3.31	1.12	1.17	1.44	2.01
C=CCc1cccc(/C=N/NC(=O)CN2CCN(Cc3ccccc3)CC2)c1O	2.25	2.14	1.28	1.79	2.31	2.68
CCOC(=O)[C@H]1O[C@@H]1C(=O)N[C@@H](CC(C)C)C(=O)NCCC(C)C [Aloxistatin]	0.731	2.18	1.26	1.17	0.539	0.987
CC(=O)OC(C)C[N+](C)(C)C (centres undefined) [Methacholine chloride]	0.977	1.02	1.24	0.67	0.576	1.45
S=P(N1CC1)(N1CC1)N1CC1 [Thiotepa]	2.52	3.76	2.03	2.35	2.68	3.07
Cc1cccc(Nc2ccncc2S(=O)(=O)NC(=O)NC(C)C)c1 [Torsemide]	0.608	0.66	0.572	0.798	0.917	0.866
C[C@@H]1C/C=C/C=C/C=C/C=C/[C@H](O[C@@H]2O[C@H](C)[C@@H](O)[C@H](N)[C@@H]2O)C[C@@H]2O[C@](O)(C[C@@H](O)C[C@H]3O[C@@H]3/C=C/C(=O)O1)C[C@H](O)[C@H]2C(=O)O [Natamycin]	1.51	0.972	1.07	1.11	1.14	1.02
